Calb FLC = C. albicans growth inhibition with fluconazole, primary screen, CaCi-2 strain, Alamar Blue fluorescence; C. albicans CaCi-2 (fluconazole-resistant clinical isolate) + fluconazole, 48 h; AID 1979, 2009; growth inhibition, % (test concentration not listed); 0.57% of 300,000 active;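 active = growth inhibition above about 58% in most replicates, limit read from the data, passing the limit was not always enough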;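 note: all wells also contain fluconazole at 8 µg/ml as a sub-toxic cotreatment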
Rin1-Abl PPI inh = inhibitors of Rin1-Abl protein binding, primary screen, biochemical, TR-FRET; 0.4% of 360,000 active; Tyrosine-protein kinase ABL1 (Homo sapiens) + Ras and Rab interactor 1 (Homo sapiens), …; inhibition, % at 7.35 µM; in the data active = inhibition above about 5%, passing the limit was not always enough
CTSL1 counter = Fasciola hepatica cathepsin L1 inhibitors, primary screen, counter-screen for PFM18AAP inhibitor project, biochemical, QFRET, fluorogenic peptide substrate; 0.49% of 300,000 active; inhibition, % at 5.96 µM; recombinant F. hepatica cathepsin L1, Z-Leu-Arg-MCA fluorescence;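 active = inhibition above the mean of all tested compounds plus 3 SD, set per screening campaign, cut at about 17% in these data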
M18AAP inhibitor = PfM18AAP inhibitors, malaria aminopeptidase, primary screen, biochemical, QFRET, recombinant enzyme; inhibition, % at 7.35 µM; 1.2% of 290,000 active; AID 1822, 2009; H-Glu-NHMec fluorogenic cleavage;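 active = inhibition above the campaign mean inhibition over all tested compounds plus 3 SD, cut at about 28% in these data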
A number is an active result; - = inactive; ? = inconclusive; . = no result given. In the library only some 2.1% were active in any assay of this set; here they are far more common.

SMILES	Calb FLC	Rin1-Abl PPI inh	CTSL1 counter	M18AAP inhibitor
CCc1ccc(/C(C)=N\Nc2ccc([N+](=O)[O-])cc2)cc1	128.6	-	-	-
Cc1cc(C)n(C(=O)/C(C#N)=N/Nc2cc(Cl)cc(Cl)c2)n1	-	-	20	-
CC(C)(C)OC(=O)NCC(=O)Oc1cc2oc(=O)cc(-c3ccccc3)c2cc1Cl	-	-	-	-
CCOC(=O)C1=C(CC)Nc2ccccc2N=C1NC(=O)c1cc(S(=O)(=O)N2CCOCC2)ccc1C	.	-	.	.
CCn1cc(C(=O)N(CCC(C)C)c2c(N)n(Cc3ccccc3)c(=O)[nH]c2=O)c(=O)c2ccc(C)nc21	-	-	-	-
CCOc1ccccc1C(=O)N/N=C/c1ccoc1	104	-	.	-
O=C(NCCc1ccccc1)c1c(O)c2cccc3c2n(c1=O)CC3	90	-	-	-
O=c1[nH]c2cc3c(cc2cc1CN(Cc1cccnc1)Cc1nnnn1Cc1ccco1)OCCO3	?	-	-	28
CC(=O)OC1c2ccccc2C(=O)N1Cc1ccccc1 (centres undefined)	-	-	20.2	-
CCOC(=O)C1=C(N)OC(CCl)=C(C#N)C1c1ccsc1 (centres undefined)	-	-	60	-
Cc1ccc(C2=CSC3=NCCN23)c(C)c1	-	-	-	-
Cc1ccc(S(=O)(=O)N2CCOCC2)cc1C(=O)NCC1CCCO1 (centres undefined)	-	-	28	-
O=[N+]([O-])c1ccc(CN2CC(N3CCC(Cc4ccccc4)CC3)CS2(=O)=O)cc1 (centres undefined)	.	-	.	.
O=[N+]([O-])c1cc2c(c3cccnc13)COCO2	.	-	.	.
CC1CN(C(=S)Nc2cccc([N+](=O)[O-])c2)CC(C)O1 (centres undefined)	121	-	.	-
O=C(NC1CCCC1)C(c1ccc(F)cc1)N(Cc1ccc(F)cc1)C(=O)CCl (centres undefined)	-	-	51	-
Cc1nc(-c2ccc(C(=O)N3CCOCC3)cc2)cs1	-	-	-	-
CCCCN(C)C(=O)c1[nH]c(C(F)(F)F)nc1-c1ccccc1	.	-	.	.
Cc1cccc(NC(=S)NCc2ccco2)c1C	-	-	-	-
CC(C)(C)c1ccc(/C=N/N2C(=O)CSC2=S)cc1	-	-	-	31
OCCn1c(-c2ccc(F)cc2)csc1=Nc1ccccc1	-	-	-	41
CCN(c1ccccc1)S(=O)(=O)c1ccc(Cl)c(NC(=O)CN(C)C2CCN(C)CC2)c1	78	-	-	-
COc1ccc(Cc2noc(CN(C)Cc3cccc(-n4cccn4)c3)n2)cc1OC	-	-	-	-
O=C(Nc1cccc(NC(=O)c2ccccc2Cl)c1)c1ccc([N+](=O)[O-])o1	80	-	-	-
C/C(=N\NC(=O)c1c(C)nc2ccccn12)c1ccccc1F	-	-	-	-
SMILES	Calb FLC	Rin1-Abl PPI inh	CTSL1 counter	M18AAP inhibitor
Cc1c(NC(=O)COC(=O)CSc2ccc([N+](=O)[O-])cc2)c(=O)n(-c2ccccc2)n1C	.	-	.	.
COc1cc(C)ccc1OCc1cc(C(=O)N2CCC(c3ccc(F)cc3)C2)no1 (centres undefined)	-	-	-	-
Cc1ccc(Cl)cc1NC(=O)c1cccc(OC(F)F)c1	-	-	-	-
Cc1cc(CN(C)Cc2cn(C)nc2-c2ccc(Oc3ccccc3)cc2)on1	-	-	-	-
Cc1c(N=c2c(=O)c3ccccc3c2=O)c(=O)n(-c2ccccc2)n1C	-	.	56	.
Cc1ccc(S(=O)(=O)N[C@@H](Cc2ccccc2)C(=O)CCl)cc1	.	-	70	-
NC(=O)c1nsc(C(=O)N(c2ccccc2)C(C(=O)NCC2CCCO2)c2ccc(F)cc2)c1N (centres undefined)	-	-	-	-
CCN=c1scc(-c2ccco2)n1/N=C/c1ccc(OC)c(O)c1	-	-	-	-
CCOc1cc(C(N)=O)cc(Cl)c1OCc1ccccc1	112	-	-	-
COc1cc(OC)cc(C(=O)NNC(=O)Cc2ccc(OC)c(S(=O)(=O)N3CCOCC3)c2)c1	110	-	-	-
O=C(NC1CCCC1)c1cccc(NC(=O)c2ccco2)c1	-	-	-	-
CCSc1cc(C)nc2c(-c3ccc(Cl)cc3)c(C)nn12	-	-	-	-
O=C(/C=C/c1ccccc1)Nn1c(-c2cccs2)nc2ccccc2c1=O	94.8	-	-	-
COc1ccc(-c2nnc(OCc3ccccc3)c3ccccc23)cc1	-	-	-	-
COc1ccccc1CNC(=O)C(CC(C)C)NC(=O)C1CCC(C)CC1 (centres undefined)	-	-	-	-
C=CCOc1ccc(/C=C2/C(=O)ON=C2C)cc1OC	-	-	-	30
CCOc1cc(CNCC2CCCO2)cc(Br)c1OCC(N)=O (centres undefined)	-	-	-	-
Cc1ccc(C(=O)CSc2nnc(-c3cccs3)n2C)o1	-	-	-	-
FC(F)(F)COc1nc(OCC(F)(F)F)nc(N2CCN(c3ccccc3)CC2)n1	88.5	-	-	-
CCOc1cc(N2CCOCC2)c(OCC)cc1NC(=O)COC(=O)c1cc(C)cc(C)c1	-	-	50	-
COc1cc(CN2CCC(C(=O)N3CCC(C)CC3)CC2)cc(Br)c1O	?	-	-	31
O=S(=O)(Nc1ncn[nH]1)c1ccc(Cl)cc1	-	-	-	58.7
CSCCC(NC(=O)c1ccccc1Br)C(=O)NCC(c1ccco1)N1CCCCC1 (centres undefined)	-	-	21	.
Cn1ccc2c(N3CCCCCCC3)cc3c(c21)C1CCC3O1 (centres undefined)	.	-	.	.
COc1cccc(N2C(=O)CC(Nc3ccc(N4CCOCC4)cc3)C2=O)c1 (centres undefined)	-	-	-	29
SMILES	Calb FLC	Rin1-Abl PPI inh	CTSL1 counter	M18AAP inhibitor
O=C(O)CCCCCn1c(O)c(C=C2N=c3ccccc3=N2)sc1=S	83	-	-	-
O=C(CC(C(=O)O)c1cccc(Br)c1)c1ccc(Cl)cc1 (centres undefined)	-	-	-	-
CCN(CC)c1ccc(C(=S)NC2CCCCC2)cc1	-	-	-	-
CCOc1ccc(C(C(=O)NCC2CCCO2)N(C(=O)c2snc(C(N)=O)c2N)c2cccc(F)c2)cc1 (centres undefined)	-	-	-	-
CCCCNC(=O)[C@H]1C[C@H]1[C@@H](O)[C@H](CO)NC(=O)[C@H](CC(C)C)NC(=O)OC(C)(C)C	-	-	43.6	-
O=c1/c(=C/c2ccc([N+](=O)[O-])cc2)sc2n1CCCN=2	-	-	-	28
CC(=O)O[C@H]1CC(C)(C)C(=C=C/C(C)=C/C=C/C(C)=C/C=C/C=C(C)/C=C/C=C(\C)C(=O)C[C@@]23O[C@]2(C)C[C@@H](O)CC3(C)C)[C@](C)(O)C1	-	.	34	.
CCN1CCCC1CNC(=O)c1ccc2c(c1)N(Cc1ccccc1F)C(=O)c1ccccc1S2(=O)=O (centres undefined)	-	-	52.4	-
COc1cc(/C=C2\N=C3CCCCCN3C2=O)ccc1O	-	-	-	-
Cc1ccc2c(c1)c(/C=C/c1cc[n+](C)cc1)c(C)n2C	89.2	-	.	-
O=C(Nc1ncccn1)c1ccc([N+](=O)[O-])cc1[N+](=O)[O-]	-	-	-	.
C/C(=N\Nc1ccccn1)c1ccc(S(=O)(=O)NCc2ccco2)cc1	-	-	-	-
COc1cc(C(CC(=O)N2CCCC2)c2c(OC)cc(OC)c3ccc(=O)oc23)cc(OC)c1OC (centres undefined)	-	-	37	.

Screens as filed in PubChem BioAssay.
